Activity calls are given as the source filed them. Rule for the calls, unless noted: active = hit-call score of the fitted dose curve at least 0.9, where 1 is the maximum; inactive = score below 0.9.
Experiments:
[1] = read-out: Monocyte Chemoattractant Protein-1 (MCP1), CCL2 (gene 6347); assay: BSK_LPS_MCP1: BioMAP Diversity Plus: LPS Assay for Monocyte Chemoattractant Protein-1 (MCP1) Biomarker Activity (AID 2283081); details: primary human HUVEC with PBMC; actives raise or lower the signal;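 for AC50: secreted MCP-1 protein quantified by ELISA in culture supernatant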
Outline: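 Human endothelial–PBMC co-cultures were dosed with chemical, then LPS-driven MCP-1 levels were quantified by ELISA at 24 h. Activity in either direction was fitted versus DMSO negative control.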

[2] = BSK_LPS_PGE2: BioMAP Diversity Plus: LPS Assay for Prostaglandin E2 (PGE2) Biomarker Activity (AID 2283082); details: primary human HUVEC with PBMC; actives raise or lower the signal;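 for AC50: secreted prostaglandin E2 measured by ELISA in LPS-stimulated co-culture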
Outline: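 LPS-activated HUVEC/PBMC co-culture; cmpd dosed, 24 h; PGE2 by ELISA; bidirectional fit vs DMSO; SRB (0.1%, TCA-fixed, 560 nm) in parallel plates for overt cytotox.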

[3] = read-out: Macrophage colony-stimulating factor (MCSF), CSF1 (gene 1435); assay: BSK_LPS_MCSF: BioMAP Diversity Plus: LPS Assay for Macrophage colony-stimulating factor (MCSF) Biomarker Activity (AID 2283083); details: primary human HUVEC with PBMC; actives raise or lower the signal
Outline: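 ELISA readout of M-CSF after 24 h compound exposure in a human endothelial/PBMC co-culture. Activity, in either direction, is fitted relative to DMSO vehicle.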

[4] = read-out: Tissue Factor, F3 (gene 2152); assay: BSK_LPS_TissueFactor: BioMAP Diversity Plus: LPS Assay for Tissue Factor Biomarker Activity (AID 2283084); details: primary human HUVEC with PBMC; actives raise or lower the signal
Outline: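 ELISA signal for cell-surface Tissue Factor (CD142) was read 24 h after compound dosing of an LPS-stimulated human endothelial–PBMC primary co-culture. Gain or loss of signal was scored relative to DMSO.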

[5] = read-out: Tumor necrosis factor (Homo sapiens) (UniProt P01375); assay: BSK_LPS_TNFa: BioMAP Diversity Plus: LPS Assay for Tumour Necrosis Factor alpha (TNFa) Biomarker Activity (AID 2283085); details: primary human HUVEC with PBMC; actives raise or lower the signal
Outline: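 Read-out is ELISA of TNFa in primary human endothelial cell–PBMC co-cultures at 24 h after compound. Activity in either direction was fitted against DMSO.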

[6] = read-out: Vascular cell adhesion molecule 1 (VCAM1), VCAM1 (gene 7412); assay: BSK_LPS_VCAM1: BioMAP Diversity Plus: LPS Assay for Vascular cell adhesion molecule 1 (VCAM1) Biomarker Activity (AID 2283086); details: primary human HUVEC with PBMC; actives raise or lower the signal
Outline: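 HUVEC + PBMC co-culture, LPS system; compound 24 h; VCAM-1 by ELISA; bidirectional fit vs DMSO control; parallel SRB (0.1%, TCA-fixed, 560 nm) for cytotoxicity.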

[7] = read-out: CD38, CD38 (gene 952); assay: BSK_SAg_CD38: BioMAP Diversity Plus: SAg Assay for CD38 Biomarker Activity (AID 2283087); details: primary human HUVEC with PBMC; actives raise or lower the signal
Outline: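 Human HUVEC plus PBMC co-culture stimulated with superantigen; CD38 measured by ELISA 24 h after chemical dosing. Fluorescence read-out, bidirectional fit against DMSO; cytotoxicity tracked in parallel by SRB and Alamar Blue.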

[8] = read-out: CD40, CD40 (gene 958); assay: BSK_SAg_CD40: BioMAP Diversity Plus: SAg Assay for CD40 Biomarker Activity (AID 2283088); details: primary human HUVEC with PBMC; actives raise or lower the signal
Outline: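 Compounds were dosed onto a human primary endothelial–PBMC co-culture, and after 24 h CD40 was quantified by ELISA using a fluorescence signal. Activity in either direction was fitted relative to DMSO.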

[9] = read-out: Monocyte Chemoattractant Protein-1 (MCP1), CCL2 (gene 6347); assay: BSK_SAg_MCP1: BioMAP Diversity Plus: SAg Assay for Monocyte Chemoattractant Protein-1 (MCP1) Biomarker Activity (AID 2283090); details: primary human HUVEC with PBMC; actives raise or lower the signal
Outline: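 MCP-1 levels in the endothelial–PBMC SAg co-culture were quantified by ELISA at 24 h post-dosing; both increases and decreases versus DMSO scored. Cytotoxicity monitored by SRB total protein in parallel cultures.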

[10] = read-out: E-selectin (Homo sapiens) (UniProt P16581); assay: BSK_SAg_Eselectin: BioMAP Diversity Plus: SAg Assay for Eselectin Biomarker Activity (AID 2283091); details: primary human HUVEC with PBMC; actives raise or lower the signal
Outline: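 Co-culture: HUVEC + PBMC. Dose compound; 24 h. ELISA for E-selectin. Bidirectional fit vs DMSO.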

[11] = read-out: Monokine induced gamma interferon (MIG), CXCL9 (gene 4283); assay: BSK_SAg_MIG: BioMAP Diversity Plus: SAg Assay for Monokine induced gamma interferon (MIG) Biomarker Activity (AID 2283092); details: primary human HUVEC with PBMC; actives raise or lower the signal
Outline: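 HUVEC plus human PBMC co-culture, chemicals dosed and MIG (CXCL9) quantified by ELISA at 24 h. Bidirectional curve fitting against DMSO as negative control and baseline, so both gain and loss of signal count as activity.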

[12] = BSK_SAg_PBMCCytotoxicity: PBMC Cytotoxicity Assessment in the BioMAP Diversity Plus: SAg Assay (AID 2283093); details: primary human HUVEC with PBMC;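 note: PBMC viability measured as Alamar Blue reduction fluorescence at 546/580 nm; fitted both ways against DMSO so a hit may be loss or gain of signal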;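 for AC50: PBMC superantigen activated with SEB plus TSST-1 one hour after compound addition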
Outline: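 Compound added to 75,000 PBMC/well for 1 h; SEB and TSST-1 then added at 20 ng/mL final each; 90 h incubation; Alamar Blue 6 h; read 546/580 nm ex/em. Activity fitted bidirectionally relative to DMSO baseline.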

[13] = read-out: Interleukin-8 (IL8), CXCL8 (gene 3576); assay: BSK_SAg_IL8: BioMAP Diversity Plus: SAg Assay for Interleukin-8 (IL8) Biomarker Activity (AID 2283094); details: primary human HUVEC with PBMC; actives raise or lower the signal
Outline: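 ELISA read-out of IL-8 in a primary human vascular co-culture (umbilical vein endothelium plus PBMC), taken 24 h after compound addition. Values derive from bidirectional fits against DMSO negative controls.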

[14] = BSK_SAg_Proliferation: Cell Proliferation Assessment in the BioMAP Diversity Plus: SAg Assay (AID 2283095); details: primary human HUVEC with PBMC;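 note: relative cell number as total protein by SRB absorbance in sub-confluent culture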
Outline: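 Cells (endothelium plus PBMC, human primary) were dosed with chemical, cultured 96 h, fixed in 10% TCA and stained with 0.1% SRB. Absorbance at 560 nm gave relative protein, fitted bidirectionally relative to DMSO.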

[15] = BSK_SAg_SRB: Viability Assessment in the BioMAP Diversity Plus: SAg Assay (AID 2283096); details: primary human HUVEC with PBMC;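 note: cells read one day after compound addition; hits may be either gain or loss of signal compared with DMSO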
Outline: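 Total protein by sulforhodamine B staining, 24 h after dosing, in HUVEC–PBMC co-culture; DMSO-referenced bidirectional fitting.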

[16] = target: human CYP1A2, CYP1A2 (gene 1544) (UniProt P05177); assay: NVS_ADME_hCYP1A2: NovaScreen (NVS) CYP450-related Enzyme Activity (ADME) Assay for human CYP1A2 (AID 2283102; active = hit-call score of the fitted dose curve at least 0.9, where 1 is the maximum;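 note: fluorescence from turnover of a fluorogenic substrate by recombinant insect-cell CYP1A2; potency for inhibition since loss of fluorescence marks reduced CYP1A2 activity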)
Chain of human CYP1A2, CYP1A2 (gene 1544) (P05177 whole entry, looked up): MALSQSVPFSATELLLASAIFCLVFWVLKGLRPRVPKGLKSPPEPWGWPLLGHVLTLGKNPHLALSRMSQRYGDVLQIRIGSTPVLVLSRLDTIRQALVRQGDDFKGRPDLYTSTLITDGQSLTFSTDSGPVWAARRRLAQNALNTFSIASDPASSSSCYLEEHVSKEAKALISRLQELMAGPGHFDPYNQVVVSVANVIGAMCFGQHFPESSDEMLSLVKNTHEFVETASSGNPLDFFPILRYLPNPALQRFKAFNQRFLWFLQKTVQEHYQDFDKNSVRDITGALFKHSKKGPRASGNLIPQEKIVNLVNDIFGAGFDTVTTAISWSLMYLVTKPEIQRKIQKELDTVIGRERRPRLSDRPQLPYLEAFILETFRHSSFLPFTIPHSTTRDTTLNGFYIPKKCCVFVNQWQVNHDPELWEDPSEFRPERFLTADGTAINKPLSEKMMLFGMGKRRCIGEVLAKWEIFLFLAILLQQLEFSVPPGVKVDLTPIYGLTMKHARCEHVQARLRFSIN
Outline: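 rec. hCYP1A2 (insect cells), cell-free; fluorogenic substrate; 0.5 h; FI read. Baseline = acetonitrile; signal loss = inhibition. 10 uM duplicate primary → conc. series for actives.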

[17] = target: human CYP2C8, CYP2C8 (gene 1558) (UniProt P10632); assay: NVS_ADME_hCYP2C8: NovaScreen (NVS) CYP450-related Enzyme Activity (ADME) Assay for human CYP2C8 (AID 2283104)
Chain of human CYP2C8, CYP2C8 (gene 1558) (P10632 whole entry, looked up): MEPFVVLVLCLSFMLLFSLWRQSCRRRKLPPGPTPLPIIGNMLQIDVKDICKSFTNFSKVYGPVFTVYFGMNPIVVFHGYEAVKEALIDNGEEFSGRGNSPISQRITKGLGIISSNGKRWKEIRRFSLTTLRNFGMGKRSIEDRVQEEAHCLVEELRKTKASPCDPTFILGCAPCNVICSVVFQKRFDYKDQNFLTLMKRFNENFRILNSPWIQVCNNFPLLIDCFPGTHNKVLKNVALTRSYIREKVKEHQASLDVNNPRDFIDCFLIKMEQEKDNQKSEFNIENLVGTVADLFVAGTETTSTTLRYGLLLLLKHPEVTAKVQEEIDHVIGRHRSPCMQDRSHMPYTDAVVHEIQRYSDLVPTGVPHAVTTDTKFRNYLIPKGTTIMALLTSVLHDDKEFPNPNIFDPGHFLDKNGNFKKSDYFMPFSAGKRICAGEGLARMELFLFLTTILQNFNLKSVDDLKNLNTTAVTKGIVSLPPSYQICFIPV
Outline: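 Recombinant human CYP2C8 with fluorogenic substrate, 0.5 h, fluorescence intensity; signal loss fitted versus acetonitrile. Screened in duplicate at 10 uM, then actives run in concentration-response up to 20 uM.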

Chain of Tumor necrosis factor (Homo sapiens) (P01375 whole entry, looked up): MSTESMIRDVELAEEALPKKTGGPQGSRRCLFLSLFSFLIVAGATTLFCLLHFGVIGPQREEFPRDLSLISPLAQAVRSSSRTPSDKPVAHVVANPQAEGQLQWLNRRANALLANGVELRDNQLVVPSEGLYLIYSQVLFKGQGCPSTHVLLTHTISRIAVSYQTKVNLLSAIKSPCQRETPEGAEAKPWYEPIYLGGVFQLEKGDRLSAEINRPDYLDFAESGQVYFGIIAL
Chain of E-selectin (Homo sapiens) (P16581 whole entry, looked up): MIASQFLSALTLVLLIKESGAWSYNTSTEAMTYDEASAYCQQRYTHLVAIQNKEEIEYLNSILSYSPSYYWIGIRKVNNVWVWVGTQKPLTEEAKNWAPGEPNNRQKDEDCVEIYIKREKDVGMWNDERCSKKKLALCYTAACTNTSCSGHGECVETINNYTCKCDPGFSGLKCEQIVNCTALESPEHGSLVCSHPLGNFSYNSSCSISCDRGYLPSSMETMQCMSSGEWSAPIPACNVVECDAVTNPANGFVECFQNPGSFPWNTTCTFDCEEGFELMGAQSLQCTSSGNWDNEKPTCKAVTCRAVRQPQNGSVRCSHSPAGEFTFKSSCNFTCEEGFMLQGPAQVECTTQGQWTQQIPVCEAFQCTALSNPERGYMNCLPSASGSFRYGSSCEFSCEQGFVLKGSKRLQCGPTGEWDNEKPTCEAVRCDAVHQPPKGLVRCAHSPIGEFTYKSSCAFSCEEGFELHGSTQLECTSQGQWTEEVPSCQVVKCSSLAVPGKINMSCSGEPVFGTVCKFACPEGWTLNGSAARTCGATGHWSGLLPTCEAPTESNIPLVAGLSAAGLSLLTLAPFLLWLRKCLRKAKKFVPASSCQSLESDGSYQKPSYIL

Q: Which AC50 [1] does the source give for C=CCC1=C(C)[C@@H](OC(=O)[C@@H]2[C@@H](C=C(C)C)C2(C)C)CC1=O here?
A: 32.1 µM (active)

Q: And the AC50 [2]?
A: 4.92 µM (active)

Q: And the AC50 [3]?
A: 26.9 µM (active)

Q: What about the outcome [4] of the same compound?
A: inactive

Q: And the AC50 [5]?
A: 36.5 µM (active)

Q: What about the AC50 [6] of the same compound?
A: 29.2 µM (active)

Q: What about the AC50 [7] of the same compound?
A: 33.1 µM (active)

Q: And the AC50 [8]?
A: 38.7 µM (active)

Q: And the AC50 [9]?
A: 33.2 µM (active)

Q: And the AC50 [10]?
A: 27.4 µM (active)

Q: What about the AC50 [11] of the same compound?
A: 38.9 µM (active)

Q: And the AC50 [12]?
A: 32.4 µM (active)

Q: And the AC50 [13]?
A: 25.3 µM (active)

Q: And the AC50 [14]?
A: 33.8 µM (active)

Q: And the AC50 [15]?
A: 29.2 µM (active)

Q: With Cc1ccc(-c2c(Cl)nc(C#N)n2S(=O)(=O)N(C)C)cc1 as the compound, how does the AC50 [1] read?
A: 29.6 µM (active)

Q: What about the AC50 [2] of the same compound?
A: 30 µM (active)

Q: And the AC50 [3]?
A: 31.5 µM (active)

Q: And the outcome [4]?
A: inactive

Q: And the outcome [5]?
A: inactive

Q: What about the AC50 [6] of the same compound?
A: 34 µM (active)

Q: And the AC50 [7]?
A: 22.5 µM (active)

Q: What about the AC50 [8] of the same compound?
A: 20 µM (active)

Q: And the AC50 [9]?
A: 24.7 µM (active)

Q: What about the AC50 [10] of the same compound?
A: 13.5 µM (active)

Q: And the AC50 [11]?
A: 28.8 µM (active)

Q: And the outcome [12]?
A: inactive

Q: And the AC50 [13]?
A: 13.4 µM (active)

Q: And the AC50 [14]?
A: 30 µM (active)

Q: And the AC50 [15]?
A: 25 µM (active)

Q: What about the AC50 [16] of the same compound?
A: 5.8 µM (active)

Q: What about the AC50 [17] of the same compound?
A: 3.9 µM (active)

Q: With Cc1c(F)c(F)c(COC(=O)C2C(/C=C(\Cl)C(F)(F)F)C2(C)C)c(F)c1F (stereo unspecified) as the compound, how does the outcome [1] read?
A: inactive

Q: What about the outcome [2] of the same compound?
A: inactive

Q: What about the AC50 [3] of the same compound?
A: 12.7 µM (active)

Q: And the outcome [4]?
A: inactive

Q: And the outcome [5]?
A: inactive

Q: And the AC50 [6]?
A: 12 µM (active)

Q: And the AC50 [7]?
A: 9.52 µM (active)

Q: What about the AC50 [8] of the same compound?
A: 32.5 µM (active)

Q: What about the outcome [9] of the same compound?
A: inactive

Q: And the AC50 [10]?
A: 12.5 µM (active)

Q: And the outcome [11]?
A: inactive

Q: And the outcome [12]?
A: inactive

Q: And the outcome [13]?
A: inactive

Q: What about the AC50 [14] of the same compound?
A: 26.6 µM (active)

Q: And the AC50 [15]?
A: 25.9 µM (active)

Q: Which AC50 [1] does the source give for O=C(Nc1ccccc1)Nc1ccnc(Cl)c1 here?
A: 9.85 µM (active)

Q: What about the AC50 [2] of the same compound?
A: 6.08 µM (active)

Q: What about the outcome [3] of the same compound?
A: inactive

Q: And the outcome [4]?
A: inactive

Q: What about the AC50 [5] of the same compound?
A: 31.1 µM (active)

Q: What about the outcome [6] of the same compound?
A: inactive

Q: And the outcome [7]?
A: inactive

Q: And the outcome [8]?
A: inactive

Q: What about the outcome [9] of the same compound?
A: inactive

Q: And the AC50 [10]?
A: 14.2 µM (active)

Q: And the outcome [11]?
A: inactive

Q: And the outcome [12]?
A: inactive

Q: And the AC50 [13]?
A: 20 µM (active)

Q: And the AC50 [14]?
A: 33.5 µM (active)

Q: What about the outcome [15] of the same compound?
A: inactive

Q: For CCCCC(CC)COC(=O)c1ccccc1C(=O)OCC(CC)CCCC (stereo unspecified), which outcome [1] is on record?
A: inactive

Q: And the outcome [2]?
A: inactive

Q: And the AC50 [3]?
A: 4.51 µM (active)

Q: What about the outcome [4] of the same compound?
A: inactive

Q: And the AC50 [5]?
A: 12.3 µM (active)

Q: And the outcome [6]?
A: inactive

Q: What about the AC50 [7] of the same compound?
A: 7.36 µM (active)

Q: What about the outcome [8] of the same compound?
A: inactive

Q: What about the outcome [9] of the same compound?
A: inactive

Q: What about the outcome [10] of the same compound?
A: inactive

Q: What about the outcome [11] of the same compound?
A: inactive

Q: What about the outcome [12] of the same compound?
A: inactive

Q: And the outcome [13]?
A: inactive

Q: What about the AC50 [15] of the same compound?
A: 5 µM (active)

From PubChem BioAssay (EPA / NIEHS)
